Source: PubChem BioAssay (National Center for Advancing Translational Sciences (NCATS))
VP16 counter: Gal4-VP16 reporter inhibition counter-screen. Drosophila S2 Gal4-VP16 UAS-luciferase, luminescence, 20 h. Potency, µM (series often up to 53.6 µM), most hits filed as inhibitors. actives 3.5% (n = 310,000). AID 2546;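 further: Gal4-VP16 expression switched on by copper sulfate through the metallothionein promoter; nearly all actives have a fitted effect of over 50% in size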
Tau fibril FP: blocks human tau fibril formation measured by polarization; Potency, µM (highest dose often 57.7 µM), actives largely listed as inhibitors; actives 0.39% (n = 280,000); P10636; AID 1468; K18 P301L tau heparin fibrillization, Alexa594 FP, 6 h; further: nearly all actives have a fitted effect of over 55% in size
Target sequence (P10636 561-689 P618L limits assumed): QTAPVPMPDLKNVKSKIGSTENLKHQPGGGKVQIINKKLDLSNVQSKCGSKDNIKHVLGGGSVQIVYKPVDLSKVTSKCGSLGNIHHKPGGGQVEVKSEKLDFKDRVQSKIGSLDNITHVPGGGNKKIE
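Steps: dispense K18 P301L tau (15 uM plus 0.24 uM Alexa 594 tracer, final) in pH 7 sodium acetate; add compound; add heparin (20 uM final); incubate 6 hr, 37 C; add ThT (30 uM final); after 1 hr ambient, read FP.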
Tau fibril ThT: tau fibrillization inhibition (ThT binding); Potency, µM (titrated, usually from 57.4 µM), actives largely listed as inhibitors; recombinant tau K18 P301L, heparin-induced fibrillization, ThT fluorescence; actives 2.1% (n = 270,000); further: nearly all actives have a fitted effect of over 55% in size
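Using a mix of unlabeled (15 uM) and Alexa 594-labeled (0.24 uM) tau K18 P301L, heparin-triggered fibrillization over 6 hr at 37 C was scored by ThT fluorescence.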
Tau fluor counter: counter-screen for tau fibril formation inhibitors | tau K18 P301L Alexa594 fluorescence, heparin fibrillization | Potency, µM (top dose mostly 57.7 µM) | actives 0.93% (n = 280,000); further: nearly all actives have a fitted effect of over 55% in size
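Human tau K18 P301L (15 uM unlabeled, 0.24 uM Alexa 594-labeled) in 100 mM sodium acetate pH 7 with 20 uM heparin, 6 hr at 37 C. ThT 30 uM added, 1 hr ambient; Alexa 594 FP and total fluorescence read at 555/632 nm.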
RORgamma inh: blocks mouse ROR gamma transcriptional activity; P51450; Potency, µM (top dose mostly 53.6 µM), most hits filed as inhibitors; AID 2551; Drosophila S2 Gal4-RORgamma UAS-luciferase reporter, 20 h; actives 5.4% (n = 310,000); further: nearly all actives have a fitted effect of over 60% in size
Target sequence (P51450 whole entry, looked up, the tested form may be a part): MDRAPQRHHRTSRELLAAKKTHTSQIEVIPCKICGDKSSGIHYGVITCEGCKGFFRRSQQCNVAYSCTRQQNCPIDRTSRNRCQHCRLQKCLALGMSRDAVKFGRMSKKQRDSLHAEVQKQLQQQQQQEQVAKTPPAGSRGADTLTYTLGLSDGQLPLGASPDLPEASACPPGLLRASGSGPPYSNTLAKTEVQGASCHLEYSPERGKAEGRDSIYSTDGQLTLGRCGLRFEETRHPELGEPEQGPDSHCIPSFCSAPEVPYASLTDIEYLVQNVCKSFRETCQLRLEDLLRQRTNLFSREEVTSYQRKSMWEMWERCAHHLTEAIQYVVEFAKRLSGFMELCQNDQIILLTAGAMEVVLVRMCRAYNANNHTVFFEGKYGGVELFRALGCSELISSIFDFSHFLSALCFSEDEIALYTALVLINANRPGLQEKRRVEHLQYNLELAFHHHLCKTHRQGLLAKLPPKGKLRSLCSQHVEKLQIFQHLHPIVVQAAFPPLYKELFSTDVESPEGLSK
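In this cell-based reporter format, copper sulfate (700 uM final) drives Gal4–ROR gamma fusion expression from a metallothionein promoter in Drosophila Schneider cells; compounds preincubated 1 hr, reporter read after 20 hr at ambient temperature.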
Hits are given with their value; . = inactive; ? = inconclusive; / = no result given; ! = a repeat was not active; [ ] = another dose, or the depositor's remark. Most compounds without a hit are left out; they make up all but 7.3% or so of the library. The call rests on the fitted dose curve; in most records, active means well fitted curve in the direction sought with a large enough effect; inconclusive means small, poorly fitted or top-dose-only effect, or another doubt; inactive means no such curve, though single readings can be large; an effect the other way counts as inactive or inconclusive.

SMILES	VP16 counter	Tau fibril FP	Tau fibril ThT	Tau fluor counter	RORgamma inh
O=C(Cc1cccc(C(F)(F)F)c1)Nc1ccccc1	.	?	.	.	.
O=C(Nc1nc(=O)c2ccccc2s1)c1ccc(F)cc1	2.82µM	.	.	.	7.08µM
CCCS/C(N)=N/N=C/c1cc(C)ccc1O	2µM	.	?	?	0.891µM
CN(c1ccccc1)S(=O)(=O)c1ccc(C(=O)Nc2nccs2)cc1	?	.	.	.	.
COc1ccccc1C(=O)NN1C(=O)/C(=C/c2cccn2C)SC1=S	.	.	?	?	.
CCCC(=O)c1ccc2c(c1)OCCO2	?	.	.	.	.
O=C1C2C(C(=O)N1/N=C/c1ccc([N+](=O)[O-])o1)C1C=CC2C12CC2 (configuration not stated)	20µM	.	.	.	?
Cc1ccc(N=Nc2c(N)n(-c3ccccc3)[nH]c2=O)cc1	?	.	3.2µM	10µM[quencher]	.
COc1ccc(NC(=O)Cc2ccc(Cl)c(Cl)c2)cn1	.	.	.	.	.
CCC(Sc1ccc2nnc(-c3ccc(F)cc3)n2n1)C(=O)OC (configuration not stated)	.	.	.	.	20µM
CC(=O)/C(N=Nc1cc(C)ccc1O)=C(\C)O	.	.	.	.	3.2µM
Cc1ccc(N2C(=O)c3ccccc3C2O)nc1 (configuration not stated)	?	.	.	.	7.08µM
Cc1nc2cnc(Oc3cccc(Cl)c3)nc2n(Cc2ccc(F)cc2)c1=O	.	/	/	/	?
Cc1cc(O)ccc1N/C=C1\CCCC1=O	?	?	28µM	.	.
O=C(Nc1ccc(F)cc1)C1CCN(c2nc3ccccc3n3cccc23)CC1	/	.	.	?	/
CCOC(=O)c1ccc(OCC(=O)c2ccc(O)cc2O)cc1	1.12µM	.	.	.	0.251µM
OCc1ccc(O)c2ncccc12	17.8µM	.	.	.	12.6µM
Cc1sc(NC(=O)/C=C/c2ccc(C(C)C)cc2)c(C#N)c1C	.	.	.	.	.
O=C1C(NS(=O)(=O)c2ccc(Br)cc2)=C(N2CCCCC2)C(=O)c2ccccc21	?	/	/	/	.
COc1ccc(OC)c2[nH]c(=O)c(CCNC(=S)NC(C)(C)C)cc12	11µM	.	.	.	4.5µM
CC(=O)OC[C@@H]1O[C@@H](O/N=C2/C[C@@H](O)[C@@H](O)[C@@H]3[C@@H]4C(=O)N(C5CCCCC5)C(=O)[C@H]4CC[C@H]23)[C@H](OC(C)=O)[C@H](OC(C)=O)[C@@H]1OC(C)=O	.[10 µM]	.[11.6 µM]	.[11.5 µM]	.[11.6 µM]	.[10 µM]
COc1ccc(N=Cc2oc3ccc4ccccc4c3c2O)cc1	.	.	?	.	.
CCN(Cc1ccccc1)c1ccc(/C=N/NS(=O)(=O)c2ccc(C)c([N+](=O)[O-])c2)cc1	.	?	?	7.1µM[quencher]	?
COc1cc(C2CC(=O)Oc3cc(C)c(Br)c(C)c32)cc(OC)c1OC (configuration not stated)	5.6µM	.	.	.	?
CC(C)C[C@H](NC(=O)c1[nH]cnc1C(=O)N[C@H](C)c1ccccc1)C(=O)OC(C)(C)C	5.6µM	?	.	.	5µM
SMILES	VP16 counter	Tau fibril FP	Tau fibril ThT	Tau fluor counter	RORgamma inh
COc1ccc(C(=O)NN2CCOCC2)cc1[N+](=O)[O-]	.	/	/	/	.
COc1cc(-c2nnn(CC(=O)Nc3ccc(OC(F)(F)F)cc3)n2)cc(OC)c1OC	/	17.8µM	.	?	/
COc1ccc(/C=N/NC(=S)NCCc2ccccc2)cc1	7.94µM	/	/	/	3.55µM
O=C(NC(=S)NCCOCc1ccc(Cl)cc1)c1cccnc1	17.8µM	.	.	.	11.2µM
CN(C)S(=O)(=O)Oc1ccc(C(=O)Nc2cccc(Cl)c2)cc1	12.6µM	.	.	.	?
COC(=O)/C=C1/S/C(=N/NC(=O)c2ccc(OC)cc2)NC1=O	?	/	/	/	14µM
CC(C)Oc1cccc(C(=O)Nc2ccc3oc(-c4ccccc4)nc3c2)c1	/	?	.	?	/
Cc1ccc(NC(=O)CCC(=O)N/N=C/c2ccccc2O)cc1	11µM	/	/	/	4µM
O=C(O)CCC(=O)Nc1nc(-c2ccccc2)cs1	.	.	.	.	.
Cc1ccc(C(=O)Nc2ccc(Br)cc2)cc1S(=O)(=O)N1CCOCC1	/	?	.	.	/
COc1ccc(C2=CC(=O)N(Nc3ccccc3)C2=O)cc1	11µM	.	?	.	?
NC(=S)N/N=C/c1coc2c(ccc3ccccc32)c1=O	7.94µM	.	?	.	5.62µM
Cc1cc(C)cc(NC(=S)N(C)C)c1	.	.	.	.	10µM
COc1ccc(C2NCCc3c2[nH]c2ccccc32)cc1CN1CCc2cc(OC)c(OC)cc2C1C (configuration not stated)	.	/	/	/	.
CCOc1cccc(-c2c(C(=O)N/N=C/c3ccncc3)nnn2-c2nonc2N)c1	.	/	/	/	.
COc1ccccc1N1CCN(C(=O)CCc2nnc3ccc(N4CCCC4)nn23)CC1	.	/	/	/	.
Cc1cc(Nc2cccc(Cl)c2)nc2ccc(NC(=O)Cc3ccc(Cl)cc3)cc12	/	?	?	3.5µM[quencher]	/
COc1cccc(/C=N/Nc2ncnc3c2[nH]c2ccc(C)cc23)c1OC	?	.	/	.	6.3µM
c1cc2c(cc1C1=NNC(=NC3CC3)SC1)OCCO2	2.24µM	.	?	.	2.51µM
CCCC(=O)NCCc1c2n(c3ccc(OC)cc13)CCCc1ccccc1-2	/	.	.	.	/
CC(C)(C)c1ccc(/C=N/NC(=S)Nc2cccnc2)cc1	1.3µM	.	.	.	0.18µM
CCCOC(=O)c1ccc(OCC(O)Cn2c(C)nc3ccccc32)cc1 (configuration not stated)	3.2µM	.	?	.	?
Cc1nn(-c2ccc(F)cc2)c(Cl)c1/C=N/NC(=O)c1ccc(O)cc1	2.24µM	.	.	.	?
Cc1cc(=O)nc2c3ccccc3n(C(C)C(=O)NCCN3CCOCC3)n12 (configuration not stated)	.	/	/	/	.
Cc1cc(C)c(NC(=O)Cc2ccc(-n3c(C)nc4cccnc43)cc2)c(C)c1	/	?	.	.	/
SMILES	VP16 counter	Tau fibril FP	Tau fibril ThT	Tau fluor counter	RORgamma inh
CCn1ncc(Br)c1C(=O)Nc1ccccc1OC	.	.	.	.	.
Oc1ccc(Cl)c2cccnc12	3.16µM!	.	?	.	1.78µM
CC#CCN1c2ccccc2[C@]23C[C@@H](C(=O)OC)N(S(=O)(=O)c4ccc(OC)cc4)C2=NC(C(=O)OC)=C(C(=O)OC)[C@H]13	/	.[11.6 µM]	.[11.5 µM]	.[11.6 µM]	/
Cc1cccc(/C=N/n2c(-c3cc(-c4ccccc4)n[nH]3)n[nH]c2=S)c1	?	.	?	?	7.9µM
c1csc(CNc2ncncc2-c2ccoc2)c1	.	/	/	/	.
Cc1ccc2[nH]c3c(N4CCN(Cc5ccc6c(c5)OCO6)CC4)ncnc3c2c1	10µM	?	?	.	?
O=C(Nc1ccc(N2CCN(CCOc3ccc(Cl)cc3)CC2)c(C(=O)O)c1)c1ccc(F)cc1	/	.	.	.	/
